Molecules are shown by their SMILES. “And” between values parts separate entries of the source, which are not always exact repeats. Identical values can stand only once. Results filed as inconclusive are left out. Some compounds were tested as several samples or in several runs, with calls that do not always agree. The source made the active and inactive calls. Calls follow the shape of the dose curve; as a rule, active = well fitted curve in the direction sought with a large enough effect; inconclusive = small, poorly fitted or top-dose-only effect, or another doubt; inactive = no such curve, though single readings can be large; an effect the other way counts as inactive or inconclusive.

The values below come from PubChem BioAssay (NCATS).

The target of assay [1] is Calcium and integrin-binding protein 1 (Homo sapiens) (UniProt Q99828). As to the kind of experiment: Primary qHTS for Identification of Calcium Integrin Binding Protein 1 (CIB1) Competitor (AID 1508620).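 Also: GST tagged CIB1 binding a fluorescein labelled alphaIIb integrin peptide tracer; top concentration of the series differs between compounds.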 To be noted: CIB1-GST / FITC-alphaIIb peptide fluorescence polarization; series mostly up to 57.7 µM. Summed up: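 Fluorescence polarization competition: CIB1-GST (1 uM final) preincubated with compound 15 min at room temperature, then FITC-labeled alphaIIb peptide (100 nM final) added for another 15 min. Polarization read at Ex 480/Em 540.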
Calcium and integrin-binding protein 1 (Homo sapiens), sequence (Q99828 whole entry, looked up): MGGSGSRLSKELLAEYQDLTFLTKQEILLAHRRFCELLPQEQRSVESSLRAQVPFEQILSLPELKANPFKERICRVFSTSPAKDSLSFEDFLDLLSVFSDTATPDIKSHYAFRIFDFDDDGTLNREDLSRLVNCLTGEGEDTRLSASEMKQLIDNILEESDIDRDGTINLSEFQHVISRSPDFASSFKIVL
In general terms: Quantitative high-throughput screening tests each substance at several concentrations.

Assay [2] is described as follows: Primary qHTS for small molecule stabilizers of the endoplasmic reticulum resident proteome: Secreted ER Calcium Modulated Protein (SERCaMP) assay (AID 1508630). To be noted: SH-SY5Y GLuc-SERCaMP (Gaussia luciferase released on ER calcium loss) secretion, thapsigargin, luminescence; series mostly up to 38.4 µM. Summed up: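 GLuc-SERCaMP-expressing SH-SY5Y cells, pretreated 16 h with compound, are challenged with thapsigargin to empty ER calcium stores; after 4 h, coelenterazine is added directly to the medium and luminescence is imaged.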

The nature of assay [3]: Primary qHTS for inhibitors of nuclear receptor binding SET domain protein 2 (NSD2) in an isogenic RCH-ACV NSD2 p.E1099K mutant (9B) (AID 1645876). Also: nearly all actives have a fitted effect of over 70% in size. Also: potency is read from the fitted curve at half-maximal effect. The conditions noted are these: RCH-ACV NSD2 E1099K (9B) viability, CellTiter-Glo, 72 h; series mostly up to 44.9 µM.
Assay [4] can be described thus: Primary qHTS for inhibitors of nuclear receptor binding SET domain protein 2 (NSD2) in an RCH-ACV wild type WT cells (2C) (AID 1645877). Also: nearly all actives have a fitted effect of over 70% in size. Also: potency is read from the fitted curve at half-maximal effect. The conditions noted are these: RCH-ACV (leukaemia line) NSD2 WT (2C) viability, CellTiter-Glo, 72 h; series mostly up to 44.9 µM.
% is scaled to controls: 0 for no effect and ±100 for the full control effect.

Take `CN1CCN2c3ncccc3Cc3ccccc3C2C1` (centres undefined): the Potency result in assay [1], in assay [2], in assay [3] and in assay [4] was “inactive” in each case.
Regarding `OC(c1cc(C(F)(F)F)nc2c(C(F)(F)F)cccc12)C1CCCCN1` (centres undefined), the Potency result in assay [1] and in assay [2] was “inactive” each time. Besides, the Potency in assay [3] was 11.8 µM (active); in assay [4] it was 13.2 µM (active).
Regarding `CS(=O)(=O)c1ccc(C2=C(c3ccccc3)C(=O)OC2)cc1`, the Potency result in assay [1], in assay [2], in assay [3] and in assay [4] was “inactive” in each case.
For `CC[C@@H]([C@H](C)O)n1ncn(-c2ccc(N3CCN(c4ccc(OCC5CO[C@@](Cn6cncn6)(c6ccc(F)cc6F)C5)cc4)CC3)cc2)c1=O` (some centres undefined), the Potency entry in assay [1], in assay [2], in assay [3] and in assay [4] was “inactive” in each case.
Consider `COc1c(C)cnc(Cn2cnc3c(Cl)nc(N)nc32)c1C`, for which the Potency entry in assay [1] and in assay [2] was “inactive” each time. The Potency in assay [3] is 0.235 µM (active); in assay [4], 0.263 µM (active).
On to `COc1nc(C)cnc1NS(=O)(=O)c1cccnc1-c1ccc(-c2nnco2)cc1`, for which the Potency result in assay [1], in assay [2], in assay [3] and in assay [4] was “inactive” in each case.
As to `CCOC(=O)c1c(CSc2ccccc2)n(C)c2cc(Br)c(O)c(CN(C)C)c12`, the Potency result in assay [1] and in assay [2] was “inactive” each time. Besides, the Potency in assay [3] was 18.6 µM (active); in assay [4], 20.9 µM (active).
`CN(C)c1ccccc1CN1CCCN(Cc2ccccc2N(C)C)C1c1ccncc1`: the Potency result in assay [1] and in assay [2] was “inactive” in each case. The Potency was 14.8 µM (active) in assay [3] and 10.5 µM (active) in assay [4].
`O=C1CCCC(=O)C1C(=O)c1ccc(C(F)(F)F)cc1[N+](=O)[O-]`: the Potency entry in assay [1], in assay [2], in assay [3] and in assay [4] was “inactive” throughout.
Consider `O=C(O)Cc1cccc(OCCCN(Cc2cccc(C(F)(F)F)c2Cl)CC(c2ccccc2)c2ccccc2)c1`, for which the Potency result in assay [1], in assay [2], in assay [3] and in assay [4] was “inactive” throughout.
`CC[C@H](C=C[C@@H](C)[C@H]1CC[C@H]2[C@@H]3CC=C4C[C@@H](O)CC[C@]4(C)[C@@H]3CC[C@]12C)C(C)C`: the Potency entry in assay [1], in assay [2], in assay [3] and in assay [4] was “inactive” each time.
For `CC(C)(F)C[C@H](N[C@@H](c1ccc(-c2ccc(S(C)(=O)=O)cc2)cc1)C(F)(F)F)C(=O)NC1(C#N)CC1`, the Potency entry in assay [1], in assay [2], in assay [3] and in assay [4] was “inactive” each time.
For `COC(=O)Nc1ccc(-c2nc(N3CCOCC3)c3cnn(C4CCN(C(=O)OC)CC4)c3n2)cc1`, the Potency entry in assay [1] and in assay [2] was “inactive” throughout. In addition, the Potency in assay [3] was 1.05 µM (active); in assay [4], 0.742 µM (active).
In the case of `CN[C@@H](C)[C@H]1[C@H](O)C[C@@]2(C)[C@@H]3CC[C@H]4C(C)(C)[C@@H](NC)CC[C@@]45C[C@@]35CC[C@]12C`, the Potency entry in assay [1] and in assay [2] was “inactive” in each case. Besides, the activity change, negative = viability loss in assay [3] is 5.77% [at 9.23 µM] (inactive). Moreover, the activity change, negative = cell killing in assay [4] was -13.6% [at 9.23 µM] (inactive).
Regarding `CC(C)Oc1cc(Nc2nc(N[C@@H](C)c3ccc(F)cn3)ncc2Cl)[nH]n1`, the Potency result in assay [1] and in assay [2] was “inactive” in each case. Also, the Potency was 7.42 µM (active) and 8.2 µM (active) in assay [3]; 9.34 µM (active) and 6.51 µM (active) in assay [4].
On to `NC(=O)c1noc([C@H](CCCC2CCCCC2)CC(=O)NO)n1`, for which the Potency result in assay [1] and in assay [2] was “inactive” throughout. Also, the values for the Potency in assay [3] and in assay [4] were 1.86 µM (active) and 1.66 µM (active), respectively.
Regarding `CCC[C@H](N[C@@H](C)C(=O)N1[C@@H]2CCCC[C@H]2C[C@H]1C(=O)O)C(=O)OCC`, the Potency result in assay [1], in assay [2], in assay [3] and in assay [4] was “inactive” in each case.
For `Cc1ccc(S(=O)(=O)Nc2nc3ccccc3nc2Nc2ccc3nsnc3c2)cc1`, the Potency result in assay [1], in assay [2] and in assay [3] was “inactive” in each case. Besides, the Potency in assay [4] is 14.6 µM (active) and inactive.
Regarding `O=[N+]([O-])c1ccc(Nc2ccccc2-c2ccccc2)c2nonc12`, the Potency entry in assay [1] and in assay [2] was “inactive” throughout. In addition, the Potency in assay [3] and in assay [4] was 20.9 µM (active) throughout.
Turning to `Cc1c(C(=O)Nc2ccc(N3C[C@@H](C)O[C@@H](C)C3)nc2)cccc1-c1ccc(OC(F)(F)F)cc1`, the Potency result in assay [1], in assay [2], in assay [3] and in assay [4] was “inactive” in each case.
Consider `NC(=O)c1ccc(N(C(N)=O)c2c(F)cccc2F)nc1-c1ccc(F)cc1F`, for which the Potency result in assay [1], in assay [2], in assay [3] and in assay [4] was “inactive” in each case.
Take `COc1ccc(-c2oc3c(CC=C(C)C)c(O)cc(O)c3c(=O)c2O)cc1`: the Potency entry in assay [1], in assay [2], in assay [3] and in assay [4] was “inactive” each time.
With `CN1c2ccccc2C(=O)N2CCc3c([nH]c4ccccc34)C21` (centres undefined), the Potency entry in assay [1] and in assay [2] was “inactive” throughout. The figures for the Potency in assay [3] and in assay [4] were 2.09 µM (active) and 1.32 µM (active), respectively.
For `Cc1cc2c(cc1C1(c3ccc(C(=O)O)cn3)CC1)C(C)(C)CCC2(C)C`, the Potency result in assay [1], in assay [2], in assay [3] and in assay [4] was “inactive” each time.
For `CN[C@@H]1CN(c2ccc3c(=O)c(C(=O)O)cn(-c4nccs4)c3n2)C[C@@H]1OC`, the Potency entry in assay [1] and in assay [2] was “inactive” throughout. Further, the Potency in assay [3] was 0.102 µM (active); in assay [4], 0.0645 µM (active).
As for `NCC1CCC(C(=O)O)CC1` (centres undefined), the Potency entry in assay [1], in assay [2], in assay [3] and in assay [4] was “inactive” in each case.
